# Shown are actives, neighbours in structure and some others; about 18% of the full set was active somewhere.
# TGFb inhibitor: inhibitors of TGF-b signaling; HepG2 CAGA-GFP TGF-b/SMAD3 reporter, GFP fluorescence, 18 h; TGF-beta stimulated, 500 pg/mL final; Potency, µM (titrated, usually from 46.1 µM), most hits filed as inhibitors; hit rate 1.2% among 410,000; note: nearly all actives have a fitted effect of over 65% in size
#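 Using HEPG2 CAGA-GFP reporter cells at 1000 cells/well, we pinned test compounds, stimulated with recombinant TGF-beta (500 pg/mL final) and measured total well GFP after 18 h.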
# DT40 TDP1 no CPT: qHTS for Inhibitors of human tyrosyl-DNA phosphodiesterase 1 (TDP1): qHTS in cells in absence of CPT; DT40 Tdp1-/- hTDP1 cells, no CPT, ATP luminescence, 48 h; Potency, µM (series often up to 46.2 µM), usual class: inhibitors; hit rate 15% among 420,000; AID 686978, 2013; note: nearly all actives have a fitted effect of over 55% in size
#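 Chicken DT40 Tdp1-/- cells complemented with human TDP1, screened without camptothecin (DMSO vehicle only), 400 cells/well. Compounds pin-transferred, cells incubated at 37 °C for at least 48 hr. Growth read as ATP-dependent luminescence (CellTiter-Glo, 30 min at RT).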
# TDP1 block: TDP1 (human) enzyme inhibition | Q9NUW8 | recombinant TDP1, AlphaScreen DNA substrate cleavage | Potency, µM (doses to about 130 µM), hits mostly inhibitors | hit rate 0.28% among 350,000 | AID 485290; note: nearly all actives have a fitted effect of over 40% in size
# Target sequence (Q9NUW8 whole entry, looked up): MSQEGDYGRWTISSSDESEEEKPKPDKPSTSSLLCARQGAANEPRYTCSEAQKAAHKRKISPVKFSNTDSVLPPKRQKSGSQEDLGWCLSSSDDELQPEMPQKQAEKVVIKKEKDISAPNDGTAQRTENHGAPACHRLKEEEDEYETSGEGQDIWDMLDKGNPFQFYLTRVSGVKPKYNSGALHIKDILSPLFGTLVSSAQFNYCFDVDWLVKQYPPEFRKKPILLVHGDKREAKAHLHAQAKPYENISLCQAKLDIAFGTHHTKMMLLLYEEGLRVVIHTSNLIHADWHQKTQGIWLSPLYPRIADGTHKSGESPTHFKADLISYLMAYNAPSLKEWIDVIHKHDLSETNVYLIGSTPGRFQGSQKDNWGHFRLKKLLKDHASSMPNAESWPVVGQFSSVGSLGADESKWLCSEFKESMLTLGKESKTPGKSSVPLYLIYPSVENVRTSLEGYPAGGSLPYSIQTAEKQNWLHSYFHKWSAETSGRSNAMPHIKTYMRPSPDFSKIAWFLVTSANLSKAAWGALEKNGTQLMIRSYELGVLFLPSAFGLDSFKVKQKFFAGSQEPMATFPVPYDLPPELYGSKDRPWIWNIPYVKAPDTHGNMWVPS
#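 Recombinant human Tdp1 (E. coli-expressed, 1 nM final) preincubated with compounds 15 min at room temperature, then 5'-biotin/3'-phosphotyrosine-FITC DNA substrate (15 nM final) added for 5 min. AlphaScreen beads (10 ug/ml final) added 10 min; cleavage lowers signal.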
# TDP1 cell CPT: growth inhibition of DT40 Tdp1-/-;hTDP1 cells with camptothecin (screen for TDP1 inhibitors); chicken DT40 Tdp1-/-;hTDP1 cells + 20 nM CPT, ATP luminescence, 48 h; AID 686979; Potency, µM (series often up to 46.2 µM), actives largely listed as inhibitors; hit rate 12% among 420,000; note: nearly all actives have a fitted effect of over 55% in size
#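 Chicken DT40 Tdp1-/- cells stably complemented with human TDP1 were seeded at 400 cells/well in medium containing 20 nM camptothecin, exposed to pin-transferred compounds, and grown at 37 °C for at least 48 hr. Viability was read as ATP luminescence.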
# IL-1B inflam inh: inhibitors of inflammasome signaling (IL-1 beta secretion). THP-1 LPS/ATP IL-1B secretion, AlphaLISA, 16 h; hits give low values. activity change, % at 57.5 µM. hit rate 4.7% among 360,000. AID 743279; in the data active = activity change below about -50%; inconclusive = mostly about -30% to -49%
#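 THP-1 cells pretreated 1 hr with compounds (up to 57.5 uM final), then stimulated with LPS (250 ng/mL final) plus ATP (1.25 mM final); secreted IL-1B measured by AlphaLISA after 16 hr, decreased signal indicating inhibition.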
# HepG2 viability: kills HepG2 cells in TGF-b inhibitor counter-screen. HepG2 CAGA-GFP viability, ATP luminescence, 18 h. Potency, µM (series often up to 46.1 µM), usual class: cytotoxic. hit rate 0.76% among 410,000. AID 588856
#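 HepG2 CAGA-GFP cells (1000/well, DMEM with 1% FBS) received compound, then TGF-beta at 500 pg/mL final, and were incubated 18 hours at 37 degrees C. Viability was read by CellTiter-Glo luminescence. Media-only wells were set as complete cell-killing and DMSO as no toxicity.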
# Hits are given with their value; n = inactive; u = inconclusive; x = not tested or not shown; [ ] = remark or other dose. Unless noted, calls come from the whole dose curve; as a rule, active = well fitted curve in the direction sought with a large enough effect; inconclusive = small, poorly fitted or top-dose-only effect, or another doubt; inactive = no such curve, though single readings can be large; an effect the other way counts as inactive or inconclusive.
SMILES,TGFb inhibitor,DT40 TDP1 no CPT,TDP1 block,TDP1 cell CPT,IL-1B inflam inh,HepG2 viability
Cc1cc(OCCOCCNCc2ccccc2)ccc1C(C)C,u,12µM,x,18µM,-63,n
COCC(C)n1c(C)cc(C(=O)COC(=O)CCc2nc3ccccc3c(=O)[nH]2)c1C (centres undefined),n,n,n,n,n,n
COc1ccccc1NS(=O)(=O)c1cccc(C(=O)N2CCCCCCC2)c1,n,u,n,u,n,n
CC(C)(C)c1ccc2c(c1)C(=O)c1ccccc1C2=O,u,u,n,u,n,n
Cc1c(C(=O)NCc2ccccc2C(F)(F)F)sc(=O)n1Cc1ccc(S(=O)(=O)N(C)C)cc1,u,21µM,x,u,n,n
O=C(Cn1ncc(Cl)c(Cl)c1=O)N1CCN(Cc2ccccc2)CC1,u,3.3µM,n,3.3µM,n,n
CN(C)Cc1ccccc1-c1ccc2ncnc(N3CCOCC3)c2c1,x,20.6µM,n,u,x,x
CCn1ncc2c(OCc3ccc(C#N)cc3)cc(C)nc21,n,u,n,u,n,n
Cc1ccccc1CC(=O)Nc1cccnc1,n,n,n,n,n,n
Cc1ccccc1-c1nc(NC(C)C)nc2ccsc12,n,u,x,u,n,n
Clc1ccccc1N=C1NN=C(c2cccs2)CS1,u,n,n,n,-77,n
COc1ccccc1-c1cc(C(=O)N2CCN(c3ccccc3OC)CC2)no1,n,u,n,18µM,n,n
COC(=O)Cc1ccc(N(Cc2ccccc2F)S(=O)(=O)c2ccc(Cl)cc2)cc1,u,14.6µM,n,u,n,n
COc1ccccc1-n1cc(C(=O)NCCN2Cc3ccccc3OC(c3ccsc3)C2)cn1 (centres undefined),x,n,x,n[9.04 µM],x,x
CC(C)C[C@H]1CN([C@@H](Cc2ccc(O)cc2)CN2CCC[C@H]2CN2C(=O)C(=O)NC[C@@H]2Cc2ccccc2)C(=O)C(=O)N1CC1CCCCC1,x,21µM,x,u,u,x
COc1cc(NS(=O)(=O)c2cc3[nH]c(=O)c(=O)[nH]c3cc2C)cc(OC)c1OC,n,u,x,n,n,n
Cc1ccc(Oc2ncc(-c3ccc(Cl)cc3)cn2)cc1,u,n,n,n,n,n
Cc1ccc(S(=O)(=O)NCCC(=O)NC2CCCCCC2)cc1,n,n,n,n,n,n
CCCCNC(=O)N1CCN(c2ccnc3cc(Cl)ccc23)CC1,n,13µM,x,21µM,n,n
COc1ccc(Br)cc1CN(C)C(=O)c1ccccc1SCC(=O)N1CCCC1,n,u,x,u,-53.1,n
Cc1nn(-c2ccccc2)c(N2CCCCC2)c1/C=N/NC(=O)c1ccncc1,n,23.1µM,n,13µM,n,n
O=C(NC(=S)Nc1ccccc1N1CCCC1)c1ccco1,n,u,n,n,x,n
CC(=O)CC[N+](C)(C)C,n,15µM,x,13µM,-96,n
Cc1ccc(-c2nc3ccccn3c2Nc2ccccc2C)s1,n,21µM,n,u,x,n
O=C(Cc1ccccc1F)NC1CCCN(Cc2ccc(Cl)cc2)C1 (centres undefined),n,n,x,n,u,n

# Screening results as filed in PubChem BioAssay.
